Data taken from PubChem BioAssay AID1053133 (Broad Institute, 2014).
Among all 89,000 compounds or so, about 10 (0.01%) were called active. Inconclusive results (about 10%) are left out. No stated cut-off is given here; in the data, active means activity change below about -37% (passing the limit was not always enough); inconclusive means no clear call, values can overlap the other calls; tested in A549 cells. The list is a sample of the results.

Experiment: blocks a specific stage of Vaccinia orthopoxvirus infection, primary screen, cell-based, single point (AID 1053133)
Conditions: Vaccinia-infected cells, mCherry/Venus stage reporter fluorescence, stronger effect = lower value, concentration not given here; activity change (Venus): measured here: Venus reporter, other viral stage

| SMILES | activity change (Venus) [%] | activity change (mCherry) |
| --- | --- | --- |
| C[C@@H]1CCCCO[C@@H](CN(C)C(=O)Cc2ccccc2)[C@H](C)CN([C@H](C)CO)C(=O)c2cc(NC(=O)Cc3ccccc3)ccc2O1 | -23.2 | -29.2% (inactive) |
| CN(C)C(=O)c1ccc(-c2ccc([C@H]3[C@H](CO)N4C(=O)CN(C(=O)C5CCCC5)C[C@@H]34)cc2)cc1 | 3.62 | 4.76% (inactive) |
| CO[C@H]1CC[C@H]2CCN(C)C(=O)C[C@@H](c3ccccc3)CN(C)C(=O)c3cccc(C#N)c3OC[C@@H]1O2 | 36.7 | 37.9% (inactive) |
| COc1ccccc1CNC(=O)C[C@H]1CC[C@@H](NC(=O)CN(C)C)[C@@H](CO)O1 | 17.1 | 6.13% (inactive) |
| COCC#Cc1ccc([C@H]2[C@@H](CO)N3C(=O)CN(C(=O)C4CCCC4)C[C@@H]23)cc1 | 10.7 | 14.5% (inactive) |
| CO[C@@H]1CN(C)C(=O)c2cc(NS(=O)(=O)Cc3ccccc3)ccc2OC[C@H](C)NC[C@H]1C | 3.49 | -2.28% (inactive) |
| COc1ccc(NC(=O)N(C)C[C@H]2OCCCC[C@@H](C)Oc3ccc(NS(=O)(=O)c4ccc(F)cc4)cc3C(=O)N([C@H](C)CO)C[C@H]2C)cc1 | -16.7 | -18% (inactive) |
| O=C(C[C@@H]1CC[C@@H]2[C@H](COC[C@@H](O)CN2S(=O)(=O)c2cccc(Cl)c2)O1)N1CCOCC1 | 10.1 | 21.4% (inactive) |
| O=C(C[C@@H]1CC[C@@H]2[C@H](COC[C@@H](O)CN2Cc2ccc(Cl)cc2)O1)NCc1ccccc1Cl | -11.5 | -7.35% (inactive) |
| O=C(C[C@@H]1CC[C@@H]2[C@H](COC[C@H](O)CN2S(=O)(=O)c2ccccc2)O1)N[C@H]1CCN(Cc2ccccc2)C1 | -6.28 | -10.6% (inactive) |
| COc1cccc(NC(=O)Nc2ccc3c(c2)C(=O)N(C)C[C@H](OC)[C@@H](C)CN[C@@H](C)CO3)c1 | 13.8 | 1.34% (inactive) |
| CCC(=O)Nc1ccc2c(c1)OC[C@@H](C)N(Cc1ccccc1OC)C[C@H](C)[C@H](OC)CN(C)C2=O | -6.3 | -3.87% (inactive) |
| COc1ccccc1-c1ccc([C@H]2[C@@H](CO)N(CC3CC3)C23CN(S(C)(=O)=O)C3)cc1 | 0.302 | -10.8% (inactive) |
| O=C(Nc1ccccc1F)N1CC(=O)N2[C@H](CO)[C@H](c3ccc(C#CC4CC4)cc3)[C@@H]2C1 | -0.75 | -2.67% (inactive) |
